# Marburg entry inh = qHTS for inhibitors of binding or entry into cells for Marburg Virus | 300,000 compounds, 1.8% hits | AID 540276, 2011 | Marburg virus pseudotyped entry inhibition, cell reporter | Potency, µM (top dose mostly 37.8 µM), hits mostly inhibitors; calls by dose curve; tested in HEK293 cells
# Lassa entry inh = qHTS for Inhibitors of binding or entry into cells for Lassa Virus; AID 540256, 2011; Potency, µM (highest dose often 37.9 µM), actives largely listed as inhibitors; Lassa virus pseudotype entry inhibition, cell reporter; 300,000 compounds, 1.2% hits; calls by dose curve; tested in HEK293 cells; note: nearly all actives have a fitted effect of over 50% in size
# VACV Venus inh = qHTS for Stage-Specific Inhibitors of Vaccinia Orthopoxvirus: Venus Reporter Primary qHTS; Potency, µM (series often up to 36.5 µM), most hits filed as inhibitors; 330,000 compounds, 0.46% hits; Vaccinia virus Venus reporter expression, fluorescence; calls by dose curve; tested in A549 cells; note: nearly all actives have a fitted effect of over 30% in size
# VACV mCherry inh = qHTS for Stage-Specific Inhibitors of Vaccinia Orthopoxvirus: mCherry Reporter Primary qHTS. AID 720579, 2013. 310,000 compounds, 0.63% hits. Potency, µM (series often up to 36.5 µM), actives largely listed as inhibitors. Vaccinia virus mCherry reporter infection, fluorescence; calls by dose curve; tested in A549 cells; note: nearly all actives have a fitted effect of over 35% in size
# FMDV antiviral = High Throughput Screening for Foot and Mouth Disease Virus Antivirals. FMDV antiviral cell-based qHTS. Potency, µM (doses to about 57.9 µM), hits mostly inhibitors. 410,000 compounds, 1.2% hits; calls by dose curve; tested in HEK293T cells; note: read-out not given here; nearly all actives have a fitted effect of over 45% in size
# HCMV antiviral = qHTS Assay for inhibitors of the human cytomegalovirus (HCMV); AID 1259415, 2018; activity change, negative = inhibition, % at 57.5 µM; HFF cells, HCMV-luciferase reporter, 72 h; active compounds read low; 410,000 compounds, 4.5% hits; in the data active = activity change below about -60%; inconclusive = no clear call, values can overlap the other calls; inactive = above about -39%
#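 After 16 h attachment at 37C, HFF cells received test compound and HCMV-luciferase (1 PFU/cell); reporter luminescence read 72 h later, data normalized against buffer-only and known inhibitor Salinomycin.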
# Numbers stand for hits; – = inactive; ? = inconclusive; · = no result shown; + = active, no number; [ ] = another dose, or the depositor's remark. Hits are enriched below; roughly 6.5% of the tested compounds scored in any of these assays.
SMILES,Marburg entry inh,Lassa entry inh,VACV Venus inh,VACV mCherry inh,FMDV antiviral,HCMV antiviral
CN(C(=O)c1cccc(NC(=O)Cc2ccc(NC(=O)C3CCCN(C(=O)CCc4ccccc4)C3)cc2)c1)C1CCC1 (stereo not given),·,·,?,?,18µM,–
COc1ccc(/C=C(/C(=O)c2cccs2)N2C=CC=CC2=C(C#N)C#N)cc1,–,·,·,·,–,-60
CCCCCCCCCCCCCCCC[N+](C)(C)CC,·,·,–,–,–,-96
COc1ccc(CCNC(=O)C2CC(=O)N(c3ccc(C(C)(C)C)cc3)C2)cc1OC (stereo not given),·,·,·,·,–,-94
CCCOC(=O)c1ccc(Oc2c(-c3ccc(OCC)cc3O)n[nH]c2C)cc1,?,?,?,–,·,-98
O=C(Nc1cccc(NC(=O)c2ccccc2Cl)c1)c1ccc([N+](=O)[O-])o1,?,?,?,7.9µM,–,-98
O=C1CN(C(=O)CSc2nc3ccccc3c(=O)n2Cc2ccc(F)cc2)c2ccccc2N1,?,?,–,–,–,-64
COc1ccccc1OCCN1CSC(=S)N(C)C1,?,–,–,–,?,-74
CCOc1ccc(Cn2c(O)cc(=O)[nH]c2=O)cc1,–,–,–,?,–,–
COc1ccc(CCNC(=O)C2CCN(S(=O)(=O)c3cccs3)CC2)cc1OC,–,–,–,–,–,-96
CN(c1ccccc1)S(=O)(=O)c1ccc(NC(=O)CC(=O)c2ccccc2)cc1,–,–,–,–,40µM,–
COC(=O)C(C(=O)OC)[C@H]1c2ccccc2[C@@H]2C(=C[C@@H](C)[C@H]3C(=O)N(c4ccccc4)C(=O)[C@H]32)N1C(=O)OC,–,·,·,·,·,·
CC(C)c1cc(NCC2CCCO2)n2c(nc3ccccc32)c1C#N (stereo not given),?,?,·,·,?,-60
O=C1OCC2=C1C(c1ccc3c(c1)OCO3)c1cc3c(cc1O2)OCO3 (stereo not given),–,?,–,–,–,–
COc1cccc(CNC(=O)C(Cc2ccccc2)NS(=O)(=O)c2ccc3c(c2)oc(=O)n3C)c1 (stereo not given),–,–,–,–,–,–
NC(=O)c1sc2nc3c(c(-c4ccco4)c2c1N)CCC3,–,–,?,?,·,-73
Cc1ccc(S(=O)(=O)N(CC(=O)N/N=C/c2cccc(C)c2)c2cccc3cccnc23)cc1,?,?,–,·,–,?
CN(CC(=O)Nc1ccccc1Br)C(=O)c1ccc(-c2ccc(Cl)cc2)o1,?,?,–,–,–,–
Cc1ccc(Cl)cc1N1CCN(C(=O)CCC(=O)O)CC1,–,–,–,–,–,?
Cn1ncc(Cl)c1C(=O)NCc1ccc(Cl)cc1,–,–,–,–,?,-72
CCCCNC(=O)CCn1nc(-c2ccc(C)cc2)c2ccccc2c1=O,·,·,·,·,–,-72
CCn1c(-c2ccccc2F)nc2cc(NC(C)=O)cc(C(=O)N(C)Cc3cn(C)nc3C)c21,·,·,–,–,–,·
Cc1oc(-c2ccccc2NC(=O)c2ccsc2)nc1CN(C)Cc1ccc2c(c1)CCCN2C,·,·,–,–,–,·
O=C(NCc1ccccn1)[C@@H]1C[C@H]1[C@@H](NP(=O)(c1ccccc1)c1ccccc1)c1ccccc1,–,6.5µM,–,–,–,–
COc1ccc(NC(=O)c2ccc(S(=O)(=O)N(C)c3ccccc3)cc2)cn1,·,·,·,·,18µM,-62
SMILES,Marburg entry inh,Lassa entry inh,VACV Venus inh,VACV mCherry inh,FMDV antiviral,HCMV antiviral
CC(C)c1ccc(C2C3=C(COC3=O)Nc3cc4c(cc32)OCO4)cc1 (stereo not given),?,?,?,?,–,-88
O=C(CSc1nnc(-c2ccncc2)n1-c1ccccc1)Nc1ccc(F)cc1,·,–,–,–,–,–
COC(=O)c1ccc(-c2nc3cc(Cl)c(N)cc3s2)cc1,0.5µM,?,–,–,10µM,–
CC(NC(=O)Cn1ccsc1=N)C12CC3CC(CC(C3)C1)C2 (stereo not given),10µM,?,–,–,–,–
O=C(N/N=C/c1ccccc1O)C1CC(=O)N(c2ccc(Cl)cc2)C1 (stereo not given),·,·,·,·,–,-79
COC(=O)C1=C(c2c(C)noc2C)C[C@@H]2CC[C@H]1N2C(=O)NC1CC1,·,·,–,–,–,-97

# Bioassay records from PubChem.
